Several values for one entry are separate records, joined by “and”; a condition that tells them apart may be missing. Identical values can stand only once. Inconclusive results are not listed. Activity calls are given as the source filed them. The call rests on the fitted dose curve; in most records, active means well fitted curve in the direction sought with a large enough effect; inconclusive means small, poorly fitted or top-dose-only effect, or another doubt; inactive means no such curve, though single readings can be large or run the other way.
assay: qHTS Assay for Identifying Gametocytocidal Compounds (AID 743244);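 on max response: actives lower the fluorescent signal which means gametocytes are killed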; conditions: P. falciparum 3D7 stage III-V gametocytes, alamarBlue, 72 h; max response: stronger effect = lower value
Method in brief: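 In this qHTS viability screen, late-stage 3D7 gametocytes are incubated with compound for 72 h, then with alamarBlue for 24 h; reduced resorufin fluorescence marks killing.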
On the % scale 0 is the no-effect control and ±100 the full control effect; potency means the concentration at half of the fitted maximal effect.

Structure (SMILES)	max response	Potency
Cn1sc(Cl)cc1=O	0.945% (inactive)	–
Oc1ccc2c3c1O[C@H]1[C@@H](O)CC[C@@]4(O)[C@@H](C2)N(CC2CCC2)CC[C@]314	2.47% (inactive)	–
O=C(CS(=O)C(c1ccccc1)c1ccccc1)NO (stereo not given)	-0.968% (inactive)	–
CC(=O)OC1CN2CCC1CC2 (stereo not given)	-0.102% (inactive)	–
CCC(C)(S(=O)(=O)CC)S(=O)(=O)CC	7.4% (inactive)	–
CCC/C=C/C=C/C(=O)O[C@H]1/C(=C/C(=O)OC)C[C@H]2C[C@H]([C@@H](C)O)OC(=O)C[C@H](O)C[C@@H]3C[C@H](OC(C)=O)C(C)(C)[C@](O)(C[C@@H]4C/C(=C/C(=O)OC)C[C@H](/C=C/C(C)(C)[C@]1(O)O2)O4)O3	-10.9% (inactive)	–
C[C@@H](Cc1ccccc1)N(C)C	-7.23% (inactive)	–
CN(C)[C@@H]1C(=O)C(C(N)=O)=C(O)[C@@]2(O)C(=O)C3=C(O)c4c(O)ccc(Cl)c4[C@@](C)(O)[C@H]3C[C@@H]12	3.58% (inactive)	–
O[C@H]1[C@H]2[C@H](O)CCCN2C[C@H]1O	-8.84% (inactive)	–
O=C1CN(O)C(c2ccccc2)=c2cc(Cl)ccc2=N1	0.268% (inactive)	–
CCC1(c2ccccc2)C(=O)NC(=O)N(C)C1=O (stereo not given)	-0.22% (inactive)	–
O=C1C=C2C=C[C@@H]3C[C@@]2(O1)[C@H]1CCCCN31	–	7.08 µM (active)
CN(C)[C@H](Cc1ccccc1)c1ccccc1	-4.16% (inactive)	–
CCON=O	-5.54% (inactive)	–
Clc1ccc(Cl)cc1	-1.73% (inactive)	–
CC1(C)[C@H](C=C(Cl)Cl)[C@H]1C(=O)OCc1c(F)c(F)cc(F)c1F	0.31% (inactive)	–
C[C@]12C[C@H]3S[C@H]3C[C@@H]1CC[C@@H]1[C@@H]2CC[C@]2(C)[C@@H](O)CC[C@@H]12	1.49% (inactive)	–
CCC(N)Cc1c[nH]c2ccccc12 (stereo not given)	2.35% (inactive) and -8.43% (inactive)	–
O=C(NC(=O)c1c(F)cccc1F)Nc1ccc(Cl)c(Oc2ncc(C(F)(F)F)cc2Cl)c1	-9.15% (inactive)	–
CCC(=O)O[C@]1(c2ccccc2)CCN(C)C[C@H]1C	-3.07% (inactive)	–

Structure (SMILES)	max response	Potency
CNc1ccc(C(=O)CC(O)CCC(C)C2OC(=O)CC(O)CC(=O)CC(O)CC(O)CC(O)CC(O)CC3(O)CC(O)C(C(=O)OC)C(CC(O[C@@H]4O[C@H](C)[C@@H](O)[C@H](N)[C@@H]4O)/C=C/C=C/C=C/C=C/C=C/C=C/C=C/C2C)O3)cc1 (stereo not given in full)	22.8% (inactive)	–
CCCCNCC(O)c1ccc(O)cc1 (stereo not given)	15.5% (inactive)	–
CC(=O)[C@H]1CC[C@H]2[C@@H]3CC[C@@H]4C[C@H](O)CC[C@]4(C)[C@H]3CC[C@]12C	-3.94% (inactive)	–
C/C(=C\c1csc(C)n1)[C@@H]1C[C@@H]2O[C@]2(C)CCC[C@H](C)[C@H](O)[C@@H](C)C(=O)C(C)(C)[C@@H](O)CC(=O)O1	12.6% (inactive)	–
CCNC(C)Cc1cccc(C(F)(F)F)c1 (stereo not given)	22.8% (inactive)	–
O=[N+]([O-])c1cc(I)c(O)c(I)c1	0.0812% (inactive)	–
OC[C@@H](O)[C@H]1O[C@@H]2O[C@@H](C(Cl)(Cl)Cl)O[C@@H]2[C@H]1O	-7.25% (inactive)	–
Clc1ccc(C2(Cn3cncn3)OCCO2)c(Cl)c1	-2.25% (inactive)	–
CC(=O)O[C@H]1CC[C@@]2(C)C(=CC[C@@H]3[C@@H]2CC[C@]2(C)C(=O)CC[C@@H]32)C1	5.11% (inactive)	–
C=CCC1(C(C)CCC)C(=O)N=C(S)NC1=O (stereo not given)	-3.05% (inactive)	–
COC([CH2][Hg])CNC(=O)c1ccccc1OCC(=O)O (stereo not given)	2.8% (inactive)	–
O=C(OCCN1CCCCC1)C(O)(c1ccccc1)c1ccccc1	6.84% (inactive)	–
C[C@]12CC[C@H]3[C@@H](CCC4=C(Cl)C(=O)CC[C@@]43C)[C@@H]1CC[C@@H]2O	-5.5% (inactive)	–
CC(=O)O[C@H]1C[C@H](O[C@H]2[C@@H](O)C[C@H](O[C@H]3[C@@H](O)C[C@H](OC4CC[C@@]5(C)[C@H](CC[C@@H]6[C@@H]5CC[C@]5(C)[C@@H](C7=CC(=O)OC7)CC[C@]65O)C4)O[C@@H]3C)O[C@@H]2C)O[C@H](C)[C@H]1O[C@@H]1O[C@H](CO)[C@@H](O)[C@H](O)[C@H]1O (stereo not given in full)	9.96% (inactive)	–
CC(=O)Oc1ccc2c3c1O[C@H]1[C@@H](OC(C)=O)C=C[C@H]4[C@@H](C2)N(C)CC[C@@]341	1.05% (inactive) and 0.272% (inactive)	–
Oc1cccc[c]1[Hg][Cl]	–	1.78 µM (active)
CCC1(c2ccccc2)C(=O)NC(=O)N(C(=O)c2ccccc2)C1=O (stereo not given)	-4.65% (inactive)	–
CN(C)CCCCCCN(C)C (tested in a mixture with another compound)	14.8% (inactive)	–
c1csc(C2(N3CCCCC3)CCCCC2)c1	-3.82% (inactive)	–
C=CC[C@]1(O)CC[C@H]2[C@@H]3CCC4=CCCC[C@@H]4[C@H]3CC[C@@]21C	15.3% (inactive)	–
